hgDAF-12 ag – activates the H. glycines DAF-12 receptor ligand-binding domain. activation, % at 6.8 µM. 1.8% of 370,000 active. HEK293 GAL4-hgDAF12 UAS-luciferase reporter, agonist luminescence; normalized to butyrate control;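 active means activation above a cutoff set at the mean of all screened compounds plus 3 SD, cut at about 10% in these data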;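 further: 0% = DMSO wells and 100% = sodium butyrate wells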
hcDAF12 agonist – activators of H. contortus DAF-12 nuclear receptor; HEK293 hcDAF-12 lit1-tk-luc reporter, luminescence; 0% DMSO, 100% Δ7-dafachronic acid; AID 652067; activation, % at 6.8 µM; 1.4% of 370,000 active;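 active means activation above the mean of all tested compounds plus 3 SD, cut at about 5.5% in these data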;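 further: 100% = response to 3 µM Δ7-dafachronic acid high control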
ssDAF12 agonist – activates DAF-12 receptor from parasite S. stercoralis | HEK293 ssDAF-12/GRIP1 lit1-tk-luc reporter, luminescence; % of 3 µM dafachronic acid response | activation, % at 6.8 µM | 1% of 370,000 active;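 active means activation above the mean over all tested compounds plus 3 SD, cut at about 0.9% in these data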;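 further: 0% = DMSO-only wells and 100% = 3 µM delta7-dafachronic acid wells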
DAX1 inh-1 – inhibitors of DAX1 repression of SF-1 activated StAR promoter | 1.1% of 370,000 active | HEK293T StAR-luciferase reporter, SF-1/DAX-1 repression relief | inhibition, % at 6.8 µM | AID 652010;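 active means inhibition above the mean over all tested compounds plus 3 SD, cut at about 3.6% in these data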;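 further: 0% = DAX-1 cells with DMSO and 100% = cells lacking DAX-1 with DMSO; higher inhibition means more luminescence from relief of DAX-1 repression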
SMARCA2 activ – SMARCA2 function activation, primary screen | MG213 cells, MMTV-luciferase reporter, dexamethasone, overnight | activation, % at 9.1 µM | 1% of 370,000 active; in the data active means activation above about 7.8%;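 further: 0% = vehicle wells and 100% = reference activator wells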
DAX1 inh-2 – inhibitors of human orphan nuclear receptor DAX1 (NR0B1); P51843; HEK293 Gal4-DAX1 luciferase reporter, luminescence; inhibition, % at 6.75 µM; 0.99% of 340,000 active; AID 504766;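 active means inhibition above the mean over all tested compounds plus 3 SD, cut at about 4.2% in these data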;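 further: 0% = DAX1-transfected cells with DMSO and 100% = empty-vector control cells with DMSO; inhibition shows as a rise in luminescence from relieved DAX1 repression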
Target sequence (P51843 207-470 limits assumed): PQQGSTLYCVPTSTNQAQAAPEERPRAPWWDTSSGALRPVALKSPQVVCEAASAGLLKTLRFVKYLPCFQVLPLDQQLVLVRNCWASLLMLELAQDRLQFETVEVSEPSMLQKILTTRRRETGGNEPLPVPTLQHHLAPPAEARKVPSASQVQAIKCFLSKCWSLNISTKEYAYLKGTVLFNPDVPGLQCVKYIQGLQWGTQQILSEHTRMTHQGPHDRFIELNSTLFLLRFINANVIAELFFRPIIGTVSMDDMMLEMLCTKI
* marks the source's active call; other numbers are inactive results; / = no result given. Shown are actives, neighbours in structure and some others; about 4.8% of the full set was active somewhere.

SMILES | hgDAF-12 ag | hcDAF12 agonist | ssDAF12 agonist | DAX1 inh-1 | SMARCA2 activ | DAX1 inh-2
O=C(CCn1cccc1)N1CCc2ccccc21 | 3.5 | -1.0 | -1.0 | 1.6 | -0.6 | 0.4
COc1ccccc1OCC(=O)Nc1ccc(S(=O)(=O)Nc2cc(C)on2)cc1 | -0.9 | 5.2 | 1.2* | -0.1 | -1.7 | 1.2
CCCn1c(NC(=O)c2ccccc2)nc(Cc2ccccc2)c1Cc1ccccc1 | -2.2 | -0.1 | -0.9 | -0.4 | -1.9 | /
CCC(=O)NC(c1ccc(N(C)C)cc1)c1c(O)ccc2ccccc12 (stereo unspecified) | 1.5 | 6.3* | -0.5 | 0.3 | -0.4 | 0.2
CCn1c(=O)c(C(=O)NNS(=O)(=O)c2ccc(Br)cc2)c(O)c2ccccc21 | 3.0 | 1.4 | -0.1 | 0.6 | -2.5 | 8.6*
O=[N+]([O-])c1ncccc1OCc1ccc(Br)cc1F | 10.6* | 0.8 | -0.5 | 0.3 | 3.7 | -0.2
COc1cccc(-c2nnc(NC(=O)CCS(=O)(=O)c3ccc(F)cc3)o2)c1 | 5.3 | 0.2 | -1.2 | -0.1 | 1.2 | -0.1
COc1ccc(NC(=O)N/C=C/c2ccccc2)cc1 | 12.0* | 1.0 | -0.6 | 2.2 | 3.6 | 3.6
COc1ccc(-n2c(SCC(=O)N3CCCC3)nnc2-c2ccncc2)cc1 | -4.2 | -0.1 | -1.5 | 0.1 | 2.4 | /
C=C(C)Cn1c(SCC(=O)N/N=C/c2c(O)ccc3ccccc23)nc2ccccc2c1=O | -0.1 | 6.0* | 0.6 | -0.1 | -2.0 | 0.7
O=C(O)CCc1ccc(S(=O)(=O)Nc2ccccc2C(=O)NCCc2ccccc2)cc1 | 9.6 | 5.3 | 1.0* | 0.9 | 7.2 | 0.7
Brc1ccc(-c2nc(-c3ccccc3)no2)o1 | 11.5* | 6.1* | 1.4* | 3.3 | 7.4 | 3.9
O=C(NCc1cccc(Cl)c1)c1ccc2c(c1)OCCO2 | 1.0 | 0.1 | -1.1 | 0.8 | 0.6 | -2.6
Nc1ccc(O)c2c1C(=O)c1ccccc1C2=O | 2.8 | 0.9 | -0.8 | 0.7 | 3.2 | 4.4*
CCCc1cc(=O)oc2cc(OC(C)C(=O)NCC3CCC(C(=O)O)CC3)c(Cl)cc12 (stereo unspecified) | 1.0 | -1.0 | -1.4 | 0.8 | 3.1 | 4.5*
Cc1ccc2c(c1)N(CC(=O)NCCCN1C(C)CCCC1C)C(=O)c1cccnc1O2 (stereo unspecified) | -1.8 | 0.1 | -1.3 | -0.1 | 7.0 | 4.8*
C/C(=N\NC(=O)c1ccc(NS(=O)(=O)c2cccs2)cc1)c1cccs1 | 0.2 | 0.1 | -1.0 | 0.5 | -4.3 | 0.0
Cc1ccc(N(CC(=O)NCCc2ccccc2)C(=O)c2csnn2)cc1 | 3.5 | 0.0 | -1.2 | -0.4 | -1.8 | -0.9
CC1CCC2(CC1)CCN(CCCOC(=O)Nc1cccc(F)c1)C2=O (stereo unspecified) | 3.3 | -1.9 | -1.8 | -1.6 | -4.4 | /
O=C1NC(=Nc2ccccc2)S/C1=C\C=C\c1ccco1 | 1.0 | 1.7 | -0.9 | 1.5 | 3.0 | 0.4
COCCCNC(=O)c1oc(=O)c2ccccc2c1-c1ccc(C)cc1 | 2.2 | -1.6 | -1.2 | 0.0 | -2.7 | /
COc1cccc(CC(=O)Nc2ccc3c(c2)c(=O)n(C)n3-c2ccc(C(C)(C)C)cc2)c1 | 0.1 | -0.9 | 4.1* | -0.2 | 0.8 | /
O=C(Nc1ccc2c(c1)OCO2)c1cc(C2CCCN(C(=O)CCc3ccccc3)C2)on1 (stereo unspecified) | 2.7 | 0.0 | -1.7 | 1.5 | -2.2 | /
CCCc1c(C(=O)Nc2ccc(OC)cc2)cnn1-c1ccccc1 | 3.2 | 2.2 | -0.1 | 0.1 | -2.1 | 6.3*
c1ccc(-n2cnc3ccccc32)cc1 | 11.0* | -1.3 | -0.8 | 0.9 | 7.1 | 2.3
SMILES | hgDAF-12 ag | hcDAF12 agonist | ssDAF12 agonist | DAX1 inh-1 | SMARCA2 activ | DAX1 inh-2
O=C(NCCNc1ccc([N+](=O)[O-])cc1)c1ccco1 | 3.2 | -1.7 | -0.9 | -0.8 | -1.3 | 4.5*
O=C(NCCc1ccccc1)c1nc2ncccn2n1 | -2.6 | -1.9 | 0.1 | 0.1 | -3.2 | -0.3
NC(=O)CSc1nnc(-c2ccc(O)cc2)n1Cc1ccco1 | 0.5 | -0.2 | -1.0 | 0.1 | -0.9 | 9.2*
Cc1ccc(NC(=O)COC(=O)Cn2c(C)csc2=O)cc1 | -1.0 | -0.4 | -1.5 | -0.4 | -4.0 | -1.2
COc1ccc(CNC(=O)C2CC(c3ccc(OC)cc3)=NO2)cc1 (stereo unspecified) | -1.9 | 0.3 | -1.8 | -0.5 | 2.2 | 1.0
COC(=O)[C@]12C[C@H](CC(=O)N3CCSCC3)C(=O)N(Cc3cccc4ccccc34)C1=C[C@H](COCc1ccccc1)O[C@@H]2C | -5.3 | -3.0 | -2.1 | -0.5 | -3.1 | /
COc1ccc(C(=O)OCCc2sc[n+](CC(=O)c3ccccc3)c2C)cc1 | 2.0 | -0.3 | -1.6 | -0.8 | -1.2 | 4.5*
CCn1ncc(C(=O)Nc2ccc(S(=O)(=O)N3CCCC3)cc2)c1C | 0.2 | -1.6 | -1.1 | 0.0 | -2.9 | 2.0
CCOc1ccc(C2Oc3nc(SC)nnc3-c3ccccc3N2C(C)=O)cc1OC (stereo unspecified) | -0.8 | -1.8 | -0.7 | 0.0 | -0.6 | 6.0*
C[C@H]1[C@@H](c2ccccc2)Oc2c(Cl)cccc2S(=O)(=O)N1C | 5.2 | -2.1 | -1.2 | -1.0 | -3.7 | /
Cc1occc1-c1nnc(SCC(=O)Nc2ccncc2)n1-c1ccccc1 | -2.8 | -2.0 | -1.6 | -0.2 | -1.6 | /
O=C(C1CCCN1S(=O)(=O)c1cccc2ccccc12)N1CCN(c2ccccc2)CC1 (stereo unspecified) | -3.7 | -2.8 | 2.5* | 0.4 | -0.1 | /
CCC[C@H]1[C@@H](OC(=O)Oc2ccc([N+](=O)[O-])cc2)CC[C@@]23CCCN2C(=O)CCC[C@@H]13 | -1.4 | -0.6 | -0.4 | / | / | /
Cc1ccc(-c2nc3ccc(C)cn3c2Cc2cccc(Cl)c2)cc1 | 8.7 | 1.2 | -1.0 | 3.8* | 7.7 | /
COC(=O)c1ccc(CSc2nc3c(c(=O)[nH]2)CCC3)cc1 | 0.7 | -0.3 | -1.6 | 3.7* | -6.0 | /
O=C(NC1CCCC1)C(c1ccccc1)N(C(=O)c1csnn1)c1ccccc1F (stereo unspecified) | -0.7 | -0.2 | -0.3 | 0.6 | -4.8 | 4.7*
CCOC(=O)CNC(=O)CSc1nc(C)cc(C)c1C#N | 0.6 | -1.3 | -1.4 | -0.6 | -2.9 | -0.2
O=C(Nc1ccccc1)OCCN1C(=O)CCC12CCC(c1ccc(Cl)cc1)CC2 (stereo unspecified) | -1.3 | -0.9 | -0.6 | -1.6 | -1.9 | /
NC(=O)CSc1nnc(Cn2c(=O)sc3ccccc32)n1CCc1ccccc1 | -1.6 | -0.5 | -1.1 | 0.2 | 0.8 | 4.5*
Nc1cc(N)nc(SCCOc2ccccc2F)n1 | 11.2* | 1.8 | -0.3 | 0.2 | 1.1 | 1.1
Cc1cc(/C=N/Nc2ccc([N+](=O)[O-])cn2)c(C)n1-c1ccc(C(=O)O)cc1 | 5.3 | -0.4 | -1.8 | 0.2 | 2.3 | 6.6*
C/C(CC(=O)Nc1ccc2c(c1)OCO2)=N\NC(=O)c1ccc(N)cc1 | 1.4 | 0.3 | 0.9 | 0.2 | 3.8 | /
O=C1N=c2ccccc2=C1c1sc(Nc2ccc(O)cc2)nc1O | -1.8 | 0.3 | -0.1 | 0.1 | 7.8* | 0.9
